The values that follow come from PubChem BioAssay AID1903 (Southern Research Specialized Biocontainment Screening …, 2009).

Several values for one entry are separate records, joined by “and”; a condition that tells them apart may be missing. Equal values may be shown once. Screen size: about 310,000 compounds; about 1,200 (0.39%) were called active. Not all results are given here. Measured potencies and affinities stand elsewhere. A number with no mark means an inactive call. The rule behind the calls is not given here.

Sequence of Large T antigen (Simian virus 40) (P03070 whole entry, looked up): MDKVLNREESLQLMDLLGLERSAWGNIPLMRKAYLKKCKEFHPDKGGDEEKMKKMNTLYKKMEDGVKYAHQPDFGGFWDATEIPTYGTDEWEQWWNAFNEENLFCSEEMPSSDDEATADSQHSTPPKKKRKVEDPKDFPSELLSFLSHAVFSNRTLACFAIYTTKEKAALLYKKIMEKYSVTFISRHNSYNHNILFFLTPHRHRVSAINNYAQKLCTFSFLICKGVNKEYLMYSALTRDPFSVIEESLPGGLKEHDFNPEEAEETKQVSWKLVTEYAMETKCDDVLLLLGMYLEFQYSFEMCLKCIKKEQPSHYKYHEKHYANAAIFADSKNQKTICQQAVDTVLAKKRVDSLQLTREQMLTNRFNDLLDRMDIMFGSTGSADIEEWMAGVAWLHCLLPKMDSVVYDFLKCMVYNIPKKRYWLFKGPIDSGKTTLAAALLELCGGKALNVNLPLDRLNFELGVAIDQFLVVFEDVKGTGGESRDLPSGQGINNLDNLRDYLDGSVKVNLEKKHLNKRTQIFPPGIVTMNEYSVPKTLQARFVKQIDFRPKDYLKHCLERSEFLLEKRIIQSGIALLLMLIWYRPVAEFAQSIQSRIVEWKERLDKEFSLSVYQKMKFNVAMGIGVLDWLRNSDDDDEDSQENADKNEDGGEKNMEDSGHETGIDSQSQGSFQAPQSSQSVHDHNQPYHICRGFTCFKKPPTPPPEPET

This test addresses Large T antigen (Simian virus 40) (UniProt P03070). Nature of the test: SV40 large T antigen inhibitors, biochemical (AID 1903). Particulars: SV40 large T antigen ATPase/helicase inhibition assay; at 20 µM; hits give high values.
What is called inhibition is the change of the read-out against control, counted positive when it falls. Consider `CNCc1ccccc1Sc1cccc(O)c1`, for which the inhibition is 25.7%. For `CNCc1ccccc1Sc1ccc(O)c(O)c1` the value was -1%; for `CCN(CC)Cc1ccccc1Sc1ccccc1`, 16.5%; for `CN(C)Cc1ccccc1Sc1ccc(Br)cc1`, 9.88%. Take `CCC(C)C(NC(=O)c1ccc(Cl)cc1)C(=O)Nc1cccnc1` (stereo unspecified): the inhibition is -3.25%.

For the compound `CCOC(=O)c1c(NC(=O)CSc2nnnn2C)sc(CC)c1C`, the inhibition is 4.57%.

For `O=C(N/C(=C/c1cccs1)C(=O)N1CCOCC1)c1ccccc1`, the inhibition was 6.38%. For `COc1ccc(Nc2nc(N3CCCCC3)c3ccccc3n2)cc1` the value was 8.24%; for `CN1CCN(c2nc(-c3ccccc3O)nc3ccccc23)CC1`, 3.42%. For the compound `COc1ccc(Nc2nc(N3CCCC3)c3ccccc3n2)cc1`, the inhibition was 17.3%. On to `Cc1ccc(Nc2nc(N3CCOCC3)c3ccccc3n2)cc1`, for which the inhibition is 6.59%. For `COc1ccc(OC)c(NC(=O)CSc2ccc(-c3ccco3)nn2)c1` the value was 11.7%. As for `CC(C)(C)OC(=O)[C@H](Cc1ccccc1)NC(=O)c1nc[nH]c1C(=O)N1CCN(c2ccccc2)CC1`, the inhibition is 10.9%.

Consider `Cc1cc(C(=O)NNC(=S)NCc2ccco2)n(C)n1`, for which the inhibition was -6.03%. The same measure for `CC(=O)OCCCNc1cc(Sc2nc3ccccc3s2)c2nonc2c1[N+](=O)[O-]`: 22%.

Take `CCC(=O)OCCNc1cc(Sc2nc3ccccc3s2)c2nonc2c1[N+](=O)[O-]`: the inhibition is 10.9%. For `CC(C)C(=O)N1CCC(Cc2ccccc2)CC1` the value was 12.3%.

For the compound `COc1cc(Cl)c(S(=O)(=O)N2CCCC2)cc1Cl`, the inhibition was 17.9%. The same measure for `O=C1C=CC(=O)N1c1ccc(I)cc1Cl`: 8.61%; for `CNC(=O)COC(=O)c1nc(-n2nc(C)cc2C)ccc1Cl`: 1.24%; for `COc1ccc(C(=O)Nc2nccs2)cc1`: 4.19%.

Turning to `COc1ccc(/C=C\c2nc(O)c([N+](=O)[O-])c(=O)[nH]2)cc1O`, the inhibition was 5.95%. With `O=c1[nH]c(/C=C\c2ccc(O)c(Cl)c2)nc(O)c1[N+](=O)[O-]`, the inhibition is 22.7%.

In the case of `Cc1csc(Sc2ccc(S(=O)(=O)N3CCCC3)cn2)n1`, the inhibition is 10.9%. For `O=C(O)c1cc(-c2cccs2)nc2ccc(Br)cc12`, the inhibition was 15.7%.

As to `NC(=O)c1nsc(C(=O)N(c2ccc(F)cc2)C(C(=O)NCC2CCCO2)c2ccc3ncccc3c2)c1N` (stereo unspecified), the inhibition was -0.08%. The same measure for `O=C(NC1CCSc2ccccc21)c1ccc(Cl)c(S(=O)(=O)N2CCOCC2)c1` (stereo unspecified): 9.03%. The same measure for `NS(=O)(=O)c1cccc(C(=O)NC2CCSc3ccccc32)c1` (stereo unspecified): -2.32%; for `COC(=O)C1=C(C)NC(=S)N(C(C)=O)C1c1ccc(OC)c(OC)c1` (stereo unspecified): 9.87%. In the case of `COC(=O)Cc1c(C)c2ccc(OCC(=O)c3ccc(OC)c(OC)c3)cc2oc1=O`, the inhibition was 14.4%.

For the compound `Cc1csc(NC(=O)CS(=O)(=O)Cc2ccccc2)n1`, the inhibition is 0.95%. The same measure for `COc1cccc(NC(=O)c2cc([N+](=O)[O-])ccc2NC(=O)CNCC2CCCO2)c1` (stereo unspecified): 3.88%; for `Cc1cc(SCC(=O)c2ccc(O)c(O)c2)nc2ccccc12`: 35.4%; for `Cn1c(SCC(=O)c2ccc(O)c(O)c2)nnc1-c1ccccc1`: 27.2%. As to `O=C(CSc1nc2ccccc2n1CCc1ccccc1)NC1CC1`, the inhibition was 5.51%. For `Cc1cc(SCC(=O)c2ccc(O)c(O)c2)n2nc(C)c(-c3ccccc3)c2n1` the value was 31.3%; for `O=C(CSc1nc2ccccc2n1CCc1ccccc1)N1CCOCC1`, 11.6%; for `Cc1cc(C)nc(SCC(=O)c2ccc(O)c(O)c2)n1`, 35.3%. As for `Cc1cc(-c2nnc(CCC(=O)N(C)C(C)c3cccs3)o2)no1` (stereo unspecified), the inhibition was 22%. On to `CCC(C)N(C(=O)COC(=O)COc1c(C)cc(C)cc1C)C1CCS(=O)(=O)C1` (stereo unspecified), for which the inhibition is 7.34%. For `COCC1CCN(C(=O)c2ccc3oc(Cc4ccc(Cl)cc4)nc3c2)C1` (stereo unspecified) the value was 11.1%.

Take `Cc1sc2ncnc(Sc3ccccc3C(=O)Nc3ccc(C#N)cc3)c2c1C`: the inhibition was 9.82%. For `Cc1nn(-c2ccccc2)c(Cl)c1/C=N\NC(=O)c1cncc(Br)c1`, the inhibition was 22%. For `CC(=O)c1ccc(N2C(=O)NC3(CCCCC3)C2=O)cc1`, the inhibition is 3.35%.

As to `COc1cccc(-c2nc(CS(=O)(=O)CC(=O)Nc3cc(C)ccc3C)c(C)o2)c1`, the inhibition is 15.6% and 1.41%.

`COc1ccc(/C=N/Nc2cc(C)nc(NS(=O)(=O)c3ccc(C)cc3)n2)cc1`: the inhibition was 11.9%. The same measure for `CCN(CC)S(=O)(=O)c1ccc(N/N=C/c2ccc(O)cc2O)nc1`: 21.6%. For `Cc1cc(N/N=C/c2ccc(O)cc2)nc(NS(=O)(=O)c2ccccc2)n1` the value was 10.1%; for `COc1cccc(/C=N/Nc2cc(Cl)nc(C)n2)c1O`, 21%. The same measure for `CCN(CC)S(=O)(=O)c1ccc(N/N=C/c2cccnc2)nc1`: 9.01%.

As for `Cc1nc(Cl)cc(N/N=C/c2ccc(O)cc2O)n1`, the inhibition is 24.5%. For `COc1ccccc1C(=O)N/C(=C/c1cccc([N+](=O)[O-])c1)C(=O)Nc1cccc(C(=O)O)c1` the value was -0.39%; for `O=C(O)CN1C(=O)c2ccc(Oc3ccc([N+](=O)[O-])cc3)cc2C1=O`, 7.08%. The same measure for `CCOCCCn1c(SCC(=O)Nc2ccc3[nH]c(=O)[nH]c3c2)nc2ccccc2c1=O`: 10.2%. For `O=C(Cc1c(Cl)cccc1Cl)N/N=C/c1cccnc1` the value was 17.8%. For `COc1cc(C(=O)CSc2nnc(-c3ccc(O)cc3)n2CC2CCCO2)ccc1NC(C)=O` (stereo unspecified), the inhibition is 4.93%. For `COc1ccc(CCN2C(=O)NC(NS(=O)(=O)c3ccc(Cl)cc3)(C(F)(F)F)C2=O)cc1OC` (stereo unspecified) the value was 12.9%; for `O=C(COC(=O)C1COc2ccccc2O1)Nc1cccc(S(=O)(=O)N2CCCCC2)c1` (stereo unspecified), 11.3%. For `CN(c1ccc(C(=O)Nc2ccc3c(c2)OCO3)cc1)S(C)(=O)=O` the value was 14.1%; for `Cc1c(CC(=O)N2CCN(C(=O)C3COc4ccccc4O3)CC2)c(=O)oc2c(C)c(O)ccc12` (stereo unspecified), 24.4%.

`COc1ccc2c(C)c(CC(=O)N3CCN(C(=O)C4COc5ccccc5O4)CC3)c(=O)oc2c1C` (stereo unspecified): the inhibition was 12%.

`Cc1cccn2c(=O)c3cc(C(=O)NC4CCCCC4)c(=N)n(Cc4ccccc4)c3nc12`: the inhibition is 5.16%. The same measure for `Cc1nc2sc3c(c2c(=O)o1)CCC3`: 9.19%; for `Cc1nc2sc3c(c2c2nc(-c4ccco4)nn12)CCCC3`: 14.8%; for `COc1ccc(C(=O)NCC(=O)OCc2ccccc2F)cc1`: 6.15%.

On to `O=C(COc1ccc(S(=O)(=O)N2CCOCC2)cc1)NCCCn1ccnc1`, for which the inhibition was 7.23%. The same measure for `COc1cccc(CNS(=O)(=O)c2c(C(=O)N3CCCCCC3)c(C)n(C)c2C)c1`: 2.83%; for `CC(C)CN(CC(C)C)C(=O)CN1C(=O)NC2(CCc3ccccc3C2)C1=O` (stereo unspecified): 23.5%; for `N#Cc1c(N)sc(=S)c2c1CCCC2`: 29.3%. For `N#Cc1c(N)sc2c1CCCCCC2` the value was 32%. For `Cn1c(CNC(=O)c2ccc3c(c2)OCO3)nnc1SCC(=O)Nc1ccccc1Cl`, the inhibition is 10.7%. Consider `COc1ccc(Cc2c(N)nc(N)nc2N)cc1`, for which the inhibition was -2.12%. As to `Nc1ccc(OCCc2ccccc2)cc1`, the inhibition was 30.9%. For `CC(C)C1N=C2c3ccccc3N=C(SCC(=O)NCCc3ccc(S(N)(=O)=O)cc3)N2C1=O` (stereo unspecified), the inhibition is 1%. The same measure for `CC(C)C1N=C2c3ccccc3N=C(SCC#N)N2C1=O` (stereo unspecified): 6.69%. As to `Cc1ccc(-c2nnc(SCC(=O)N3c4ccccc4NC(=O)C3(C)C)n2N)cc1`, the inhibition was 4.15%.

Regarding `O=Cc1ccc(O)c(O)c1`, the inhibition is 34.4%. For `COc1cc(/C=C/C(=O)O)ccc1O` the value was 24.2%; for `O=C(/C=C/c1ccc(O)c(O)c1)NC(=O)c1ccccc1O`, 6.12%; for `Cc1ccc(/C=C/C(=O)c2ccccc2O)cc1`, 11.7%.

Regarding `CC(/C=C/c1ccccc1)=N/O`, the inhibition was 10.9%. Turning to `Nc1cccc(/C=C/C(=O)O)c1`, the inhibition was 15.7%. For `COc1cc(/C=C/c2ccc(O)cc2)cc(OC)c1` the value was 11.3% and 1.99%; for `CCOc1ccc(/C=C\C(C)=N\O)cc1`, 29.6%; for `Cc1nc2ccccc2c(=O)n1-c1ccc(NS(=O)(=O)c2ccccc2)cc1`, -1.73%.

Regarding `NC(=O)C1CCN(C(=O)c2cccc3ccccc23)CC1`, the inhibition was 16.8%. The same measure for `CCOC(=O)CC1C(=O)NCCN1C(=O)c1ccc(Cl)cc1Cl` (stereo unspecified): 3.58%. The same measure for `Fc1ccc(C2c3cccn3CCN2C(=S)Nc2cccc(F)c2)cc1` (stereo unspecified): 6.14%. As to `Cn1c(=O)c(C(=O)CN2CCN(S(=O)(=O)c3ccccc3)CC2)c(N)n(Cc2ccccc2)c1=O`, the inhibition is 2.73%. The same measure for `COC(=O)C1C(=O)c2c([nH]c(C(=O)OC3CCCCC3)c2C)CC1C` (stereo unspecified): 0.84%; for `O=C1OC(c2ccc3c(c2)OCO3)N(C(=O)c2ccc(Cl)c(Cl)c2)c2ccccc21` (stereo unspecified): 10.3%; for `CCCC(=O)N(c1ccc2oc(=O)sc2c1)S(=O)(=O)c1ccccc1`: 22.9%. As for `COc1ccc(C(CNC(=O)COc2ccccc2)N2CCOCC2)cc1` (stereo unspecified), the inhibition was 5.3%.

Consider `CCCc1cc(=O)[nH]c(SCCCCN2C(=O)c3ccccc3C2=O)n1`, for which the inhibition is 16.4%.

As to `O=C(/C=C/c1ccc(O)cc1)c1c(O)cc(O)cc1O`, the inhibition was 3.62%.

Turning to `CC(C)c1ccc(/C=C/C(=O)O)cc1`, the inhibition was 15.3%.
